# Only some compounds are listed: those with a hit (about 3.8% of all), similar ones and a draw of the others.
# HT1080-NT tox = kills 2HG-producing HT-1080-NT fibrosarcoma cells; 360,000 tested, 1.6% active; AID 686970; HT-1080-NT fibrosarcoma viability, CellTiter-Glo ATP luminescence, 48 h; Potency, µM (titrated, usually from 46.1 µM), for inactives: at the highest dose activity, negative = less viability, usual class: cytotoxic;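 note: NT is the 2HG producing partner of a matched IDH1 knockdown line; 0% = DMSO-treated cells and -100% = media-only wells without cells; nearly all actives have a fitted effect of over 55% in size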
#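 Luminescent CellTiter-Glo readout after 48 hours of compound exposure at 37 degrees C defined viability of HT-1080-NT cells. Activity was normalized to DMSO wells and cell-free media wells; concentration-response curves were fitted and assigned curve classes.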
# HepG2 viability = counter-screen for TGF-b inhibitors: cytotoxicity in HepG2 cells. Potency, µM (series often up to 46.1 µM), without a hit: at the top dose activity change, negative = cytotoxicity, usual class: cytotoxic. HepG2 CAGA-GFP viability, ATP luminescence, 18 h. AID 588856. 410,000 tested, 0.76% active
#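 CellTiter-Glo luminescence gave cytotoxicity after 18 hours at 37 degrees C. The cells were HepG2 CAGA-GFP in 1% FBS DMEM, stimulated with 500 pg/mL TGF-beta after compound addition. %Activity was normalised to no-cell wells (complete cell-killing) and DMSO (no toxicity), and curves were fitted and classified.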
# HT1080 IDH1KD tx = toxicity to HT-1080 IDH1 knockdown cells (counter line); Potency, µM (titrated, usually from 46.1 µM), for the others: top-dose activity, negative = toxicity, actives largely listed as cytotoxic; HT-1080 IDH1 knockdown viability, ATP luminescence, 48 h; 360,000 tested, 2% active; AID 686971;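 note: 0% = DMSO wells and -100% = cell-free medium wells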
#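 In this qHTS, HT-1080 cells depleted of IDH1 are exposed for 48 h at 37 °C to compound titrations. Toxicity is scored from CellTiter-Glo luminescence, with DMSO as full viability and medium alone as none.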
# ATXN2 expr inh = inhibitors of ATXN2 expression; AID 1745845; Potency, µM (titrated, usually from 57 µM), for the others: at the top dose activity change, negative = inhibition, usual class: inhibitors; HEK-293 ATXN2-luciferase reporter, luminescence, 24 h; 360,000 tested, 0.72% active; note: % is set by controls: 0 for no effect and ±100 for the full control effect; nearly all actives have a fitted effect of over 55% in size
#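 qHTS (up to 57 uM final) was run with 24 h compound exposure of reporter cells at 37 °C. Each well was multiplexed: SteadyGlo luminescence measured ATXN2-luciferase expression after a fluorogenic Gly-Phe-AFC viability readout (25 uM final).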
# TGFb inhibitor = inhibitors of TGF-b signaling; AID 588855; 410,000 tested, 1.2% active; HepG2 CAGA-GFP TGF-b/SMAD3 reporter, GFP fluorescence, 18 h; TGF-beta stimulated, 500 pg/mL final; Potency, µM (top dose mostly 46.1 µM), for inactives: top-dose activity, negative = inhibition, hits mostly inhibitors; note: % is set by controls: 0 for no effect and ±100 for the full control effect; nearly all actives have a fitted effect of over 65% in size
#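 Using HEPG2 CAGA-GFP reporter cells at 1000 cells/well, we pinned test compounds, stimulated with recombinant TGF-beta (500 pg/mL final) and measured total well GFP after 18 h.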
# S2 tox = cell viability loss in ATXN counter-screen | AID 651635 | 400,000 tested, 0.49% active | Potency, µM (doses to about 56.7 µM), actives largely listed as cytotoxic | S2 cells (HEK-293 line with an ATXN2-luciferase reporter) viability, CellTiter-Fluor protease fluorescence, 24 h; note: nearly all actives have a fitted effect of over 40% in size
# * = called active by the depositor; i = inactive; u = inconclusive; x = no result shown; ! = a repeat was not active; [ ] = another dose, or the depositor's remark. Calls come from the whole dose curve; as a rule, active = well fitted curve in the direction sought with a large enough effect; inconclusive = small, poorly fitted or top-dose-only effect, or another doubt; inactive = no such curve, though single readings can be large; an effect the other way counts as inactive or inconclusive. Potency is the fitted concentration of half-maximal effect.
SMILES,HT1080-NT tox,HepG2 viability,HT1080 IDH1KD tx,ATXN2 expr inh,TGFb inhibitor,S2 tox
O=C(NCCO)c1ccc(-c2nnc(Nc3ccc(OC(F)(F)Cl)cc3)c3ccccc23)cc1,x,-78%,x,u,11µM*,i
Cn1c(=O)c2sccc2n2c(CCC(=O)Nc3ccc(F)cc3)nnc12,x,2%,x,-3%,-26%,i
COc1ccc(F)c(CN2CCOc3ccc(CN4CCCCC4CO)cc3C2)c1 (stereo unspecified),x,x,x,x,x,i
COCC(=O)N1CCCC(C(=O)c2ccc(Oc3ccccc3)cc2)C1 (stereo unspecified),-16%,5%,-1%,-20%,u,u
Cc1c(C(=O)NC2CCCC2)sc2ncnc(NCCN(C)C)c12,x,x,x,x,x,i
COC(=O)c1ccccc1NC(=O)CCC(=O)N1CCSc2ccccc21,7%,-29%,9%,-1%,-5%,i
CCn1c(-c2ccccc2F)nc2cc(C(=O)NCC3CCOCC3)cc(NC(C)=O)c21,x,x,x,x,x,i
CCC1CN(CCNC(=O)c2ccc3c(c2)OCO3)Cc2cc(OC)ccc2O1 (stereo unspecified),x,x,x,x,x,i
O=[N+]([O-])c1ccc(NN=Cc2ccccc2O)nc1,u,-59%,7.3µM*,u,u,x
CCN(CC)S(=O)(=O)c1ccc(C(=O)Nc2nnc(-c3ccco3)o2)cc1,-26%,-46%,u,x,-8%,i
Cc1cc(SCC(=O)Nc2cccc(S(=O)(=O)NC3=NCCCCC3)c2)c(C)cc1Br,u,-21%,13µM*,u,u,i
CCCCCCCCCCn1ccc(=N)cc1,u,-49%,10µM*,u,u,i
CCc1cccc(NC(=O)Cn2cc(C=O)c3ccccc32)c1,u,-25%,16µM*,x,u,i
C=C1C(=O)[C@@]23C(CC[C@@H]1[C@H]2O)[C@@]12CO[C@]3(O)[C@@H](O)[C@@H]1C(C)(C)CC[C@@H]2O (stereo partly specified),x,x,x,9.7µM*,x,x
Cc1cc(C(=O)N2CCN(c3cccc(Cl)c3)CC2)c2c(C)nn(-c3ccccc3Cl)c2n1,x,-22%,x,u,u,u
CCc1nnc(NC(=O)c2nc(SCc3ccc(F)cc3)ncc2Cl)s1,x,-10%,x,8%,-11%,u
COc1ccc(C2NC(=O)c3ccccc3N2)c(OC)c1OC (stereo unspecified),-16%,-10%,u,x,0%,i
CCOc1ccc2nc(NC(=O)c3nc(SCc4ccccc4F)ncc3Cl)sc2c1,x,-2%,x,3%,-3%,i
Cc1ccc(NC(=O)CN2C(=O)c3cccnc3Sc3ccccc32)cc1C,x,-33%,x,x,-22%,x
CCCCCCOc1ccc(/C(C)=N/NC2=NCCN2)cc1,-19%,14µM*,-7%,x,u,u
O=C(Nc1ccc(N2CCCC2)c(Cl)c1)c1ccc([N+](=O)[O-])o1,5.8µM*,-79%,5.8µM*,39%,u,i
CC1(Cc2cc(Cl)ccc2C(F)(F)F)C(=O)Nc2ccc(-c3ccc(F)c(Cl)c3)cc21 (stereo unspecified),u,-115%,-9%,0%,u,x
Cc1cccc(NC(=O)CSc2nc3ccccc3c3nc(CCc4c(C)n[nH]c4C)nn23)c1,u,-11%,u,32µM*!,u,16µM*
CCCCN(CC)CCCNC(=O)c1cc2c(=O)[nH]c3ccccc3c2s1,u,-22%,u,2%,-4%,i
C/C(=N\NC(=O)c1ccccc1Cl)c1ccccn1,u,-14%,u,x,u,u
SMILES,HT1080-NT tox,HepG2 viability,HT1080 IDH1KD tx,ATXN2 expr inh,TGFb inhibitor,S2 tox
Cn1c(N)c(C(=O)COC(=O)c2ccccc2C(=O)c2ccc(Cl)c([N+](=O)[O-])c2)c(=O)n(C)c1=O,u,-7%,u,u,u,x
CCN(CC)CCOc1ccc(Br)cc1,7%,-3%,4%,-10%,3%,i
O=C(N/N=C/c1ccc([N+](=O)[O-])o1)c1ccc(NS(=O)(=O)c2cccs2)cc1,u,-22%,23µM*,u,u,u
O=C(Cc1ccccc1)N(Cc1cccnc1)c1nc2c(F)cccc2s1,x,-35%,x,x,1.6µM*,x
CSc1cccc(NC(=S)N(CCCN2CCCC2)Cc2cccn2Cc2ccc(Cl)cc2)c1,18µM*,-175%,u,14µM*,u,x
NC(N)=N/N=C/c1ccc2cccc(OCc3ccccc3)c2n1,23µM*,-84%,u,30µM*,u,u
O=C1C2C3C=CC(C4CC34)C2C(=O)N1/N=C/c1ccc([N+](=O)[O-])o1 (stereo unspecified),2.6µM*,-14%,2.6µM*,u,-20%,u
COc1ccc(OC)c2c1C(=O)c1ccccc1C2=O,-8%,-1%,-15%,1%,43%,i
COc1cc(C(=O)c2ccc3c(c2)OCO3)cc(OC)c1OC,u,9%,2.6µM*,-11%,-1%,u
O=c1cccccc1NCc1ccccc1,2%,-7%,0%,x,-13%,x
CCc1[nH]nc2c1C(c1ccc(Br)s1)C(C#N)=C(N)O2 (stereo unspecified),u,-99%,u,0%,11µM*,i
CCc1ccc(Oc2nnnn2-c2ccc(C(N)=O)cc2)cc1,13%,5%,-6%,-1%,14%,i
Nc1nc2ncccc2cc1C(=O)NCCc1cccs1,-13%,x,15µM*,17%,x,i
CCNc1nc(N)nc(-c2cc(Cl)ccc2O)n1,16µM*,6%,23µM*,81%,u,i
COc1ccc([C@@H]2CC(=O)c3c(O)cc(O)cc3O2)cc1O,49%,18%,19%,61%,1%,i
NC(=O)CC(NC(=O)Cc1cccc2ccccc12)c1ccc(NC2CC3CCC2C3)c([N+](=O)[O-])c1 (stereo unspecified),-12%,3.5µM*,0%,u,u,u
CC12CCC(O)CC1=CCC1C2CCC2(C)C3=NN=CC3CC12 (stereo unspecified),u,7%,33µM*,-19%,0%,i
O=C(CCCN1C(=O)/C(=C\c2ccccc2)SC1=S)Nc1ccc(O)cc1,23µM*,-7%,15µM*,18%[11.3 µM],u,i
